Hit rate of the full screen: of about 330,000 compounds, about 1,900 (0.58%) were called active. Another 4% or so got no clear call; they are omitted. These entries were drawn from the full list. Results with a measured potency or affinity are listed apart. Unmarked numbers belong to inactive results. Cut-off read from the data, not from the text of the source: inconclusive = inhibition above about 70% without an active follow-up result; inactive = below that.

The nature of the assay: M. tuberculosis growth inhibition, HTS (AID 449762).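 Note: bacterial growth assessed after seven days of incubation.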 The following applies: M. tuberculosis H37Rv growth inhibition, 7H9 media; at 25 µM; hits give high values.
What is called inhibition is the change of the read-out against control, counted positive when it falls. As for `CCN1C(=O)N[C@@H](c2cccs2)C(C(C)=O)=C1C`, the inhibition is 4.56%. As for `COc1cc(Cl)c(C)cc1NC(=O)COC(=O)c1cc[n+]([O-])cc1`, the inhibition is -3.43%.

Consider `Cn1c(=O)c2ccccc2n2c(CCl)nnc12`, for which the inhibition was 26.5%. As for `CCCCCn1c(=O)c2ccccc2n2c(=S)[nH]nc12`, the figure is -1.55%. In the case of `O=C(Nc1ccccc1Br)c1cc[n+]([O-])cc1` it was -2.42%; in that of `Nc1ncnc(Sc2ccc(Cl)cc2)c1[N+](=O)[O-]`, 2.27%. Turning to `Cc1ccc(Sc2ncnc(N)c2[N+](=O)[O-])cc1`, the inhibition is 4.72%. As for `N#Cc1c2n(c(=S)n(-c3ccccc3)c1=O)CCCCC2`, the figure is -1.66%. As for `CC1CCN(C(=O)CN2C(=O)C(=O)c3ccccc32)CC1`, the figure is -10.1%; as for `O=C(NNC(=O)C1CCCCC1)c1ccncc1`, -9.44%. In the case of `COc1ccc(CN2CCNC(=O)C2CC(=O)N(C)CC2CCOCC2)cc1OC` (stereo unspecified) it was -3.73%; in that of `COC(=O)COc1ccccc1C(N)=O`, -7.49%; in that of `COC(=O)COc1cc(Cl)c(C=O)cc1OC`, 8.16%. Consider `CS(=O)(=O)c1ccc(Cl)c(C(=O)OCC(=O)NC2CCCCCCC2)c1`, for which the inhibition is -2.61%. As to `O=C(Nc1nnc(-c2ccc3c(c2)OCCO3)o1)c1ccc(Cc2ccccc2)cc1`, the inhibition was 56%. In the case of `CN(c1ccccc1)S(=O)(=O)c1ccc(C(=O)Nc2nnc(C3=COCCO3)o2)cc1` it was 38.1%; in that of `O=C(Nc1c(-c2ccc(F)cc2)nc2ccccn12)c1ccc(F)cc1`, 14.4%. As for `CC(=O)N[C@H]1[C@H](Oc2ccc3c(c2)CCC2C3CC[C@]3(C)C(=O)CCC23)O[C@H](CO)[C@@H](O)[C@@H]1O` (stereo partly specified), the inhibition was 3.76%. In the case of `CCN(CC(=O)NC1CCS(=O)(=O)C1)S(=O)(=O)c1ccc(C)c(C)c1` (stereo unspecified) it was 1.2%; in that of `O=C(NCCCl)Nc1ccc(Cl)c([N+](=O)[O-])c1`, -1.56%. Consider `CC1CCC(C(C)C)C(OC(=O)COC(=O)c2ccccc2N)C1` (stereo unspecified), for which the inhibition is 2.86%. Take `CCOC(=O)Cn1c(COc2ccccc2OC)[n+](C)c2ccccc21`: the inhibition was -2.02%. `CC1CCC(C(C)C)C(OC(=O)COC(=O)c2cccn2C)C1` (stereo unspecified): the inhibition was 12.5%.

Regarding `CCCCCCCCCCOC(=O)Cn1c(COc2cccc(C)c2)[n+](C)c2ccccc21`, the inhibition is 64.7%. In the case of `CCOC(=O)C(/C=C(\C#N)C(=O)OCC)=C(/N)N1CCN(c2ccccc2)CC1` it was -6.55%; in that of `CCOC(=O)C(/C=C(\C#N)C(=O)OCC)=C(/N)N1CCN(c2ccc(OC)cc2)CC1`, -6.61%.

For the origin of these results see PubChem BioAssay AID449762 (Southern Research Specialized Biocontainment Screening …, 2010).
